aSyn 5UTR act – Activators via SNCA 5'UTR binding, MLPCN | alpha-synuclein 5'UTR reporter, activators screen | activity score, % (tested at 7.5 µM), hits read low | 7.1% of 300,000 active; in the data active means activity score below about -60%
Of the large screens only hits and unclear results are named; the others gave an inactive call. These entries were drawn from the full list.

COc1ccc(NC2=C(NCCO)C(=O)c3ccccc3C2=O)cc1	aSyn 5UTR act -92
c1ccc(-c2ccc3ccccc3n2)cc1	aSyn 5UTR act -191
CCNC(=O)NC(=O)C(C)Oc1ccc(Br)cc1Br (stereo not drawn)	aSyn 5UTR act -77.6
CC1Oc2ccccc2N(CC(=O)Nc2ccc3c(c2)OCCO3)C1=O (stereo not drawn)	aSyn 5UTR act -77
O=C1COc2ccc(C(=O)/C=C/c3ccccc3)cc2N1	aSyn 5UTR act -114
COc1ccc(-c2cc(CS(=O)(=O)c3ccccc3)on2)cc1	aSyn 5UTR act -158
NC(=O)c1ccccc1NC(=O)/C=C/c1ccc(Cl)cc1	aSyn 5UTR act -110
CN(C)/C=N/c1ncc(C(=O)c2ccccc2)s1	aSyn 5UTR act -160.3
Clc1ccc(-c2ccc(/C=N/Nc3nncc(-c4ccccc4)n3)o2)cc1	aSyn 5UTR act -75
N/C(=N\OC(=O)Cc1ccccc1)c1ccccn1	aSyn 5UTR act -77
CC(C)CCn1c(SCc2ccc(Cl)cc2)nc2c1c(=O)[nH]c(=O)n2C	none
C/C(=N\NC(=O)C(N)=O)c1ccc(NC(=O)c2cccs2)cc1	aSyn 5UTR act -140
Cc1nc2c(-c3ccccc3)cnn2c(N2CCOCC2)c1C	aSyn 5UTR act -191
CCN(CC)CCNC(=O)c1cc2c(=O)n(CC)c3ccccc3c2s1	aSyn 5UTR act -124.6
S=C(Nc1ccc(Cl)c(Cl)c1)NC1CCCCC1	aSyn 5UTR act -75
COC(=O)c1ccc(NC(=O)c2ccc3nsnc3c2)cc1	aSyn 5UTR act -111
COc1ccc(OCc2cc(C(=O)N3CCN(CC4CC4)CC3)no2)c(Cl)c1	aSyn 5UTR act -87
S=C(Nc1ccc2nsnc2c1)NC1CCCCC1	aSyn 5UTR act -163
COc1ccc(/C=C/C(=O)NC(=S)Nc2ccccn2)cc1	aSyn 5UTR act -94.4
O=C(NCCCCCCOC1=NS(=O)(=O)c2ccccc21)C(=O)Nc1ccccc1	aSyn 5UTR act -93
COCCCN(C(C)=O)c1nc(-c2ccc(OC)cc2)cs1	aSyn 5UTR act -104.9
COc1cccc(/C=N/Nc2nn3cnnc3c3ccccc23)c1	aSyn 5UTR act -62
O=C(Nc1ccc(S(=O)(=O)N2CCOCC2)cc1)c1ccc([N+](=O)[O-])o1	aSyn 5UTR act -120
Cc1ccc(N=C2NC(=O)/C(=C\c3ccco3)S2)cc1	aSyn 5UTR act -74
Cc1ccccc1NC1=C(Cl)C(=O)N(C2CCCCC2)C1=O	aSyn 5UTR act -133
COc1ccc(-c2nnc(SCC(=O)Nc3ccccc3OC)o2)cc1	aSyn 5UTR act -145
COC(=O)Oc1ccc(/C=C/C(=O)OC(C)C)cc1OC(=O)OC	aSyn 5UTR act -127
CCCCNc1nc2cccnc2s1	aSyn 5UTR act -78
O=C(/C=C/c1ccco1)Nc1nnc(-c2ccco2)s1	aSyn 5UTR act -117.5
COc1ccccc1N1CCN(c2nc(C)nc3c2oc2ccccc23)CC1	none
O=C(Nc1ccc(F)cc1F)c1cccc(C(=O)Nc2ccc(F)cc2F)n1	none
COc1ccc(-c2nnc(SCc3ccccn3)n2C)cc1	aSyn 5UTR act -66.8
CC1CCc2c(sc(/N=C/N(C)C)c2C#N)C1 (stereo not drawn)	aSyn 5UTR act -80
CC(C)(C)C(=O)N1CCN(c2nc3ccc(Cl)cc3s2)CC1	aSyn 5UTR act -237
O=C(Nc1ccc(Cl)cn1)C1COc2ccccc2O1 (stereo not drawn)	aSyn 5UTR act -137.2
Cc1ccc(-n2sc3ccccc3c2=O)cc1	aSyn 5UTR act -121
Fc1ccc(CO/N=C2\CCCc3nonc32)cc1	aSyn 5UTR act -91
CC1CCN(c2ccc(NC(=S)NC(=O)c3ccco3)cc2)CC1	aSyn 5UTR act -132
Clc1ccccc1-c1nnc(-c2ccc3c(c2)OCO3)o1	aSyn 5UTR act -82
O=C(NC(=S)Nc1cccc(O)c1)c1ccco1	aSyn 5UTR act -131
Cc1oc(/N=C/c2ccc3c(c2)OCO3)c(C#N)c1C	aSyn 5UTR act -74
C=CCc1ccc(OCCn2cccc2C=O)c(OC)c1	aSyn 5UTR act -140
O=C(CNC(=O)c1cccs1)c1ccc(Cl)cc1	aSyn 5UTR act -88.6
CCCc1nn(C)c(C(=O)Nc2ccc(C)c(C)c2)c1Cl	aSyn 5UTR act -102
CCCC(=O)Nc1ccc2oc(-c3ccc(OC)c(Br)c3)nc2c1	aSyn 5UTR act -118
Cc1nc(NC(=O)/C=C/c2ccco2)sc1C	aSyn 5UTR act -199.3
O=c1c([N+](=O)[O-])c(N2CCOCC2)c2ccccc2n1Cc1ccccc1	none
Cc1ccc(NC2=C(Cl)C(=O)N(C3CCCCC3)C2=O)cc1	aSyn 5UTR act -124
CCN(C(=O)c1cccs1)c1nc(-c2ccc(OC)cc2)cs1	aSyn 5UTR act -130.5
O=C(N/N=C/c1ccc(O)c2ncccc12)c1cccc(Br)c1	none
Cc1ccc(C(c2cc(Cl)c3cccnc3c2O)N2CCN(C)CC2)cc1 (stereo not drawn)	none
O=C(c1ccco1)N1CCN(c2ncnc3c2oc2ccccc23)CC1	aSyn 5UTR act -113

Screens as filed in PubChem BioAssay.
